What all share (experiment): NCI-60 one-dose screen, 48 h (100 = growth as untreated, 0 = no growth, -100 = all killed)
For one assay, the system named is RPMI-8226 leukemia. To be noted: 10 µM unless noted.
The next assay relates to OVCAR-8 ovarian. To be noted: 10 µM unless noted.
In another assay the test system is OVCAR-5 ovarian. To be noted: 10 µM unless noted.
Another assay relates to SK-OV-3 ovarian. The note with it: 10 µM unless noted.
The next assay relates to IGROV1 ovarian. The note with it: 10 µM unless noted.
The next assay concerns OVCAR-3 ovarian. To be noted: 10 µM unless noted.
The test system of a further assay is HS 578T breast. To be noted: 10 µM unless noted.
For a further assay, the system named is NCI/ADR-RES ovarian. To be noted: 10 µM unless noted.
The subject of the next assay is T-47D breast. To be noted: 10 µM unless noted.
In the next assay the test system is MDA-MB-435 melanoma. The note with it: 10 µM unless noted.
The test system of a further assay is SW-620 colon. The note with it: 10 µM unless noted.
In a further assay the test system is MCF7 breast. The note with it: 10 µM.
The next assay has as its system HCT-116 colon. To be noted: 10 µM unless noted.
The next assay has as its system HCC-2998 colon. To be noted: 10 µM unless noted.
A further assay concerns KM12 colon. To be noted: 10 µM unless noted.
For another assay, the system named is BT-549 breast. The note with it: 10 µM unless noted.

The panel holds about 83,000 compounds, 20% with a hit somewhere; the sample as a whole holds those more often.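 Each cell line was grown in a 96-well plate and treated with one concentration of compound for 48 hours. Values below 10 were considered active.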 Values without a mark were called inactive. Activity calls are given as the source filed them.

This is an account of results in PubChem BioAssay (NCI).

In the case of `CCOc1ccc(-c2nonc2NC(=O)c2cccc(C)c2)cc1OCC`, the growth in the assay with RPMI-8226 leukemia was 9.09% (active); in the assay with OVCAR-8 ovarian, 79.5%; in the assay with OVCAR-5 ovarian, 89.4%; in the assay with SK-OV-3 ovarian, 96.2%; in the assay with IGROV1 ovarian it was 68.3%; in the assay on OVCAR-3 ovarian, 68.1%. The growth is 85.4% in the assay with HS 578T breast; 67.5% with NCI/ADR-RES ovarian; 84.3% in the assay with T-47D breast; 51.7% with MDA-MB-435 melanoma; 61.8% in the assay on SW-620 colon; 60.3% in the assay on MCF7 breast. In addition, the growth is 47.2% with HCT-116 colon, 81.8% in the assay on HCC-2998 colon and 62.6% in the assay with KM12 colon.
`CC1CCCCN1CCCNC(=O)c1ccc2c(c1)sc1nc(-c3ccc(F)cc3)cn12` (stereo unspecified): the growth was 86% in the assay with RPMI-8226 leukemia; 105% in the assay with OVCAR-8 ovarian; 100% in the assay with OVCAR-5 ovarian; 93.8% in the assay on IGROV1 ovarian; 105% in the assay on OVCAR-3 ovarian; 98.5% in the assay on HS 578T breast. Besides, the growth with T-47D breast is 93.4%; in the assay on BT-549 breast, 91%; in the assay with MDA-MB-435 melanoma, 109%; with SW-620 colon, 105%; with MCF7 breast it was 99.5%; with HCT-116 colon it was 89.7%. The growth with HCC-2998 colon was 88.7%; in the assay on KM12 colon, 101%.
For the compound `O=C(Nc1ccc(I)cc1F)c1cc(Br)ccc1O`, the growth is -18.9% (active) in the assay on RPMI-8226 leukemia; 7.13% (active) with OVCAR-8 ovarian; 23.7% in the assay on OVCAR-5 ovarian; -4.76% (active) with SK-OV-3 ovarian; 16.3% in the assay with IGROV1 ovarian; 8.04% (active) with OVCAR-3 ovarian. Further, the growth was -3.47% (active) in the assay on HS 578T breast; 7.79% (active) in the assay on NCI/ADR-RES ovarian; -9.09% (active) in the assay with T-47D breast; -3.54% (active) with MDA-MB-435 melanoma; 7.36% (active) in the assay with SW-620 colon; 2.45% (active) with MCF7 breast. For the same compound, the values for the growth in the assay with HCT-116 colon and in the assay on KM12 colon were -8.63% (active) and -7% (active), respectively.
Turning to `O=c1c2cc(F)ccc2sc2c(NCCCNCCO)nc3ccc(Cl)cc3c12`, the growth in the assay with RPMI-8226 leukemia was 36%; in the assay with OVCAR-8 ovarian, 63.7%; in the assay on OVCAR-5 ovarian it was 79.5%; in the assay on SK-OV-3 ovarian, 87.7%; with IGROV1 ovarian it was 32%; in the assay on OVCAR-3 ovarian, 68%. Also, the growth in the assay on HS 578T breast is 56.8%; in the assay on NCI/ADR-RES ovarian, 85.8%; with T-47D breast, 57.5%; in the assay on MDA-MB-435 melanoma it was 40.1%; with SW-620 colon, -38.8% (active); in the assay on MCF7 breast it was 31%. For the same compound, the figures for the growth in the assay with HCT-116 colon, in the assay on HCC-2998 colon and in the assay with KM12 colon were -18.5% (active), 60.7% and 44%, respectively.
In the case of `COc1ccc(C2=C(c3cccc(OC)c3)C(=O)c3ccc(C)nc3C2=O)cc1`, the growth in the assay on RPMI-8226 leukemia is 47.2%; in the assay with OVCAR-8 ovarian, 42.3%; with OVCAR-5 ovarian it was 104%; in the assay on IGROV1 ovarian, 43%; with OVCAR-3 ovarian it was 7.59% (active); in the assay on HS 578T breast, 52.5%. For the same compound, the growth in the assay with NCI/ADR-RES ovarian is 17.1%; in the assay with T-47D breast, -41.4% (active); with MDA-MB-435 melanoma, 32.2%; in the assay on SW-620 colon it was 23.6%; with MCF7 breast it was 23.7%; with HCT-116 colon, 11.2%. Also, the values for the growth in the assay with HCC-2998 colon and in the assay on KM12 colon were 84.6% and 28.6%, respectively.
With `COc1ccc(C(=O)Nc2ccc3nc(N4CCCCC4)cc(C)c3c2)cc1OC`, the growth was 61.8% with RPMI-8226 leukemia; 94.1% in the assay on OVCAR-8 ovarian; 89.1% in the assay on OVCAR-5 ovarian; 114% in the assay on SK-OV-3 ovarian; 59.1% in the assay on OVCAR-3 ovarian; 77.9% in the assay on HS 578T breast. Moreover, the growth in the assay with NCI/ADR-RES ovarian was 98.3%; in the assay on T-47D breast, 94.8%; in the assay with BT-549 breast, 90.6%; in the assay with MDA-MB-435 melanoma, 88.2%; in the assay on SW-620 colon, 23.7%; in the assay on MCF7 breast it was 80.2%. The growth in the assay with HCT-116 colon is 64.2%; in the assay on KM12 colon it was 23.7%.
`COc1ccc2oc(=O)cc(Cn3cc(Cn4cnc5c4c(=O)n(C)c(=O)n5C)nn3)c2c1`: the growth in the assay with RPMI-8226 leukemia was 103%; in the assay with OVCAR-8 ovarian, 106%; with OVCAR-5 ovarian, 94%; in the assay with IGROV1 ovarian, 104%; with OVCAR-3 ovarian, 110%; in the assay with HS 578T breast it was 97.8%. The growth is 105% in the assay with NCI/ADR-RES ovarian; 94.1% in the assay on T-47D breast; 105% in the assay on BT-549 breast; 108% with MDA-MB-435 melanoma; 105% in the assay with SW-620 colon; 92.1% in the assay on MCF7 breast. The growth in the assay on HCT-116 colon is 102%; with HCC-2998 colon, 95.9%; in the assay on KM12 colon it was 105%.
Consider `COC(=O)/C(CCC=C(C)C)=C1\[C@@H](OC(C)=O)C[C@@]2(C)[C@H]1C[C@@H](O)[C@H]1[C@@]3(C)CC[C@H](NC(=O)c4cnccn4)[C@@H](C)[C@@H]3CC[C@@]12C`, for which the growth is 75.8% in the assay with RPMI-8226 leukemia; 92.5% with OVCAR-8 ovarian; 109% in the assay with OVCAR-5 ovarian; 107% in the assay with IGROV1 ovarian; 108% with OVCAR-3 ovarian; 96.4% with HS 578T breast. The growth was 99.4% in the assay on NCI/ADR-RES ovarian; 87.4% in the assay on T-47D breast; 100% in the assay on BT-549 breast; 103% in the assay with MDA-MB-435 melanoma; 104% in the assay on SW-620 colon; 96% in the assay with MCF7 breast. The figures for the growth in the assay with HCT-116 colon, with HCC-2998 colon and in the assay with KM12 colon were 93.1%, 104% and 102%, respectively.
For the compound `O=Cc1cc2ccccc2nc1Nc1nccs1`, the growth with RPMI-8226 leukemia is 64%; in the assay on OVCAR-8 ovarian, 47.6%; in the assay with OVCAR-5 ovarian it was 85.6%; in the assay on IGROV1 ovarian, 42.6%; in the assay with OVCAR-3 ovarian, 55.2%; in the assay on HS 578T breast it was 91.9%. In addition, the growth with NCI/ADR-RES ovarian was 77%; in the assay with T-47D breast it was 77.5%; in the assay with BT-549 breast, 88.9%; in the assay on MDA-MB-435 melanoma, 81.4%; with SW-620 colon, 27.5%; in the assay on MCF7 breast, 13.2%. For the same compound, the growth is 54.3% in the assay on HCT-116 colon, 87.6% with HCC-2998 colon and 56.2% in the assay with KM12 colon.
